# Data reported in PubChem BioAssay (Tox21).
# A number with no mark means an inactive call. Records with an inconclusive call do not appear. Entries that show only a call come without a potency. Calls of active or inactive are those of the source. Unless noted, calls follow the shape of the dose curve; as a rule, active = well fitted curve in the direction sought with a large enough effect in the repeat runs; inconclusive = weak or mixed curves; inactive = no such curve, though single readings can be large; an effect the other way counts as inactive or inconclusive.
# How the values were obtained:
# [1] = qHTS assay to identify small molecule HDAC inhibitors (AID 1259364); also: top concentration of the series differs between compounds; nearly all actives have a fitted effect of over 45% in size
# Summary of the method: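 Wild-type HCT-116 cells were plated overnight, exposed to compounds for 2 h at 37 °C, then given HDAC-Glo class I/II luminogenic reagent for 30 min at room temperature before luminescence was read.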
# [2] = qHTS assay to identify small molecule agonists of the sonic hedgehog signaling (Shh) pathway - cell viability counter screen (AID 1259366); also: nearly all actives have a fitted effect of over 50% in size; also: potency is read from the fitted curve at half-maximal effect
# Summary of the method: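 Fluorescence from CellTiter-Fluor reports live cells in this counter screen. NIH/3T3-derived Gli1-Luc reporter cells receive test compounds for 24hr at 37C; reagent goes in at 23hr.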
# [3] = qHTS assay to identify small molecule agonists of the sonic hedgehog signaling (Shh) pathway (AID 1259368; calls by dose curve; also: series mostly up to about 92 µM; nearly all actives have a fitted effect of over 15% in size)
# Summary of the method: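 NIH/3T3-derived 3T3Gli1-Luc cells carrying a stably integrated Gli1 response element–firefly luciferase reporter were plated, left 4 hr at 37 C, then given compounds in DMSO for 24 hr. Luminescence was read 30 min after adding luciferase reagent.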
# [4] = qHTS assay to identify small molecule antagonists of the sonic hedgehog signaling (Shh) pathway (AID 1259369; calls by dose curve; also: nearly all actives have a fitted effect of over 45% in size)
# Summary of the method: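 NIH/3T3-derived 3T3Gli1-Luc cells with stably integrated Gli1-Luc reporter were preincubated 4hr at 37 C, then given compounds in DMSO plus Shh conditioned medium and incubated 24hr. Firefly luciferase luminescence read after 30min reagent at room temperature.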
# [5] = molecular target: Estrogen receptor beta (Homo sapiens) (UniProt Q92731); assay: qHTS assay to identify small molecule agonists of the estrogen receptor beta (ER-beta) signaling pathway (AID 1259377; active = well fitted activation curve with a large enough effect in the signal ratio in the repeat runs, not every such curve was filed as active; the % refers to the signal ratio)
# Summary of the method: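 Screening used GripTite ER-beta-UAS-bla cells held in 2% charcoal-stripped FBS medium. After overnight (16 hr) compound incubation at 37C, beta-lactamase activity was detected with a FRET substrate by fluorescence.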
# [6] = molecular target: Estrogen receptor beta (Homo sapiens) (UniProt Q92731); assay: qHTS assay to identify small molecule antagonists of the estrogen receptor beta (ER-beta) signaling pathway (AID 1259378; active = well fitted inhibition curve with a large enough effect in the signal ratio in the repeat runs, not every such curve was filed as active; the % refers to the signal ratio)
# Summary of the method: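 ER-beta-UAS-bla HEK293T cells in 2% charcoal-stripped FBS medium treated with compound plus 1nM final 17-beta-estradiol for 16 hr at 37C. Beta-lactamase reporter read by FRET substrate fluorescence after 2 hours at room temperature.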
# [7] = qHTS assay to identify small molecule agonists of the androgen receptor (AR) signaling pathway in the presence of an antagonist - cell viability counter screen (AID 1259379); also: nearly all actives have a fitted effect of over 25% in size; also: potency is read from the fitted curve at half-maximal effect; as to activity change, negative = cytotoxicity: series mostly up to about 92 µM
# Summary of the method: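 MDA-kb2 human breast carcinoma cells (stable MMTV-luciferase, AR/GR responsive) were seeded 3,000 cells/well, pre-incubated 5 hr at 37C without CO2, then given 3.0uM nilutamide and compounds at 15 concentrations for 16 hr. Viability was read by CellTiter-Fluor fluorescence.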
# [8] = qHTS assay to identify small molecule agonists of the estrogen receptor beta (ER-beta) signaling pathway - cell viability counter screen (AID 1259380); also: nearly all actives have a fitted effect of over 30% in size
# Summary of the method: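 ER-beta-UAS-bla HEK293T cells in medium with 2% charcoal-stripped FBS were preincubated 6 hr at 37C, dosed with compound in DMSO for 16 hr, then after the bla read, CellTiter-Glo was added for 30 min at room temperature; luminescence recorded.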
# [9] = molecular target: Androgen receptor (Homo sapiens) (UniProt P10275); assay: qHTS assay to identify small molecule agonists of the androgen receptor (AR) signaling pathway in the presence of an antagonist (AID 1259381; calls by dose curve; also: nearly all actives have a fitted effect of over 15% in size)
# Summary of the method: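 MDA-kb2 human breast carcinoma cells carrying an MMTV-luciferase reporter (AR- and GR-responsive) were treated with compounds at 15 concentrations plus 3.0uM final nilutamide for 16hr at 37C without CO2; luminescence was read after ONE-Glo addition.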
# [10] = qHTS assay to identify small molecule antagonists of the estrogen receptor beta (ER-beta) signaling pathway - cell viability counter screen (AID 1259382); also: series mostly up to about 92 µM; nearly all actives have a fitted effect of over 55% in size
# Summary of the method: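 ER-beta-UAS-bla HEK293T cells (2,000/well, 2% charcoal-stripped FBS) were pre-incubated 6 hr at 37C, then given compound plus 1nM final 17-beta-estradiol for 16 hr. Viability was read in the same wells by CellTiter-Glo luminescence after 30 min at room temperature.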
# [11] = molecular target: Thyrotropin receptor (Homo sapiens) (UniProt P16473); assay: qHTS assay to identify small molecule antagonists of the thyroid stimulating hormone receptor (TSHR) signaling pathway (AID 1259385; calls by dose curve; also: nearly all actives have a fitted effect of over 20% in size; also: potency is read from the fitted curve at half-maximal effect)
# Summary of the method: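 TSHR-HEK293 cells (800/well) plated 18 h, then compounds with Ro20-1724 and TSH at 1.5 ng/mL final, 30 min at room temperature. cAMP quantified by HTRF (cAMP-d2/anti-cAMP-cryptate, 1 h); 15 concentrations in triplicate.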
# [12] = qHTS assay to identify small molecule agonists of the estrogen receptor alpha (ER-alpha) signaling pathway in the presence of an antagonist - cell viability counter screen (AID 1259386);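 also: cells exposed to compounds for 22 h at 37 °C before the viability read; nearly all actives have a fitted effect of over 30% in size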; also: potency is read from the fitted curve at half-maximal effect; as to activity change, negative = cytotoxicity: series mostly up to about 92 µM
# Summary of the method: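 VM7Luc4E2 cells (endogenous full-length ER-alpha, 4×ERE-luciferase) were held 5 days in phenol red-free medium with 10% charcoal-stripped FBS, plated, then given 10.0nM ICI-182,780 and compounds at 15 concentrations for 22hr at 37C; viability read by CellTiter-Fluor fluorescence.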
# [13] = molecular target: Progesterone receptor (Homo sapiens) (UniProt P06401); assay: qHTS assay to identify small molecule agonists of the progesterone receptor (PR) signaling pathway (AID 1346784; calls by dose curve; also: nearly all actives have a fitted effect of over 30% in size)
# Summary of the method: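 Seed PR-UAS-bla HEK 293T cells (2% charcoal-stripped FBS), incubate 6 hr at 37C; add compounds in DMSO, 16 hr at 37C; add LiveBLAzer B/G substrate, 2 hr RT; read fluorescence intensity.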
# [14] = molecular target: Progesterone receptor (Homo sapiens) (UniProt P06401); assay: qHTS assay to identify small molecule antagonists of the progesterone receptor (PR) signaling pathway (AID 1346795; active = well fitted inhibition curve with a large enough effect in the signal ratio in the repeat runs, not every such curve was filed as active; the % refers to the signal ratio)
# Summary of the method: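 Screening used a GripTite HEK293T line with PR-responsive UAS-beta-lactamase. Cells were challenged with compound in the presence of 1 nM R5020 final for 16 hr at 37C; B/G FRET substrate, 2 hr room temperature, fluorescence.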
# [15] = qHTS assay to identify small molecule HDAC inhibitors - cell viability counter screen (AID 1259365); also: series mostly up to about 92 µM; nearly all actives have a fitted effect of over 50% in size
# Summary of the method: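 To flag cytotoxic hits, 1,500 wild-type HCT-116 cells per well, plated the day before, receive test compounds for 2hr at 37 C before CellTiter-Glo reagent and a luminescence read.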
# [16] = qHTS assay to identify small molecule agonists or antagonists of the thyroid stimulating hormone receptor (TSHR) signaling pathway - wild type cell line counter screen (AID 1259384; calls by dose curve)
# Summary of the method: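 Wild-type Hek293 cells, 800/well, 18 h at 37C, then compound with Ro20-1724 for 30 min RT. cAMP by HTRF (cAMP-d2/anti-cAMP cryptate), 1 h RT, fluorescence read. 15 concentrations, triplicates.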
# [17] = qHTS assay to identify small molecule antagonists of the sonic hedgehog signaling (Shh) pathway - cell viability counter screen (AID 1259367); also: nearly all actives have a fitted effect of over 55% in size
# Summary of the method: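 Seed 3T3 Gli1-Luc cells at 2,000 per well; incubate 4 hr; add compound in DMSO, then conditioned medium; incubate at 37C with 5% CO2; add CellTiter-Fluor after 23 hr; read fluorescence 1 hr later.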
# Sequence of Estrogen receptor beta (Homo sapiens) (Q92731 whole entry, looked up): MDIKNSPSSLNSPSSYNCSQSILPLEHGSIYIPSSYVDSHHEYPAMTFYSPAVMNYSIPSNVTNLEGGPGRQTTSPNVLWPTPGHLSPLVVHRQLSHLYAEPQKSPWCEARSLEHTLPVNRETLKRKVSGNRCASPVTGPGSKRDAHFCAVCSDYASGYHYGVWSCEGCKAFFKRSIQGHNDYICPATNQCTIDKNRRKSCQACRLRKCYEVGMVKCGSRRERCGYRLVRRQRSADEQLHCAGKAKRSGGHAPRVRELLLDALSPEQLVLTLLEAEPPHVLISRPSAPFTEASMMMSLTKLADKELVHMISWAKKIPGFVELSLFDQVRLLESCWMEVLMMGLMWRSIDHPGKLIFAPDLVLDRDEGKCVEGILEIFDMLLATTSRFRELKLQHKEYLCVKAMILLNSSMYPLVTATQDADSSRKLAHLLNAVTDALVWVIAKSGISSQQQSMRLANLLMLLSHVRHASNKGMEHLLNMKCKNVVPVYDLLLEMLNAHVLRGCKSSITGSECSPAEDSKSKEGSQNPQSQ
# Sequence of Progesterone receptor (Homo sapiens) (P06401 whole entry, looked up): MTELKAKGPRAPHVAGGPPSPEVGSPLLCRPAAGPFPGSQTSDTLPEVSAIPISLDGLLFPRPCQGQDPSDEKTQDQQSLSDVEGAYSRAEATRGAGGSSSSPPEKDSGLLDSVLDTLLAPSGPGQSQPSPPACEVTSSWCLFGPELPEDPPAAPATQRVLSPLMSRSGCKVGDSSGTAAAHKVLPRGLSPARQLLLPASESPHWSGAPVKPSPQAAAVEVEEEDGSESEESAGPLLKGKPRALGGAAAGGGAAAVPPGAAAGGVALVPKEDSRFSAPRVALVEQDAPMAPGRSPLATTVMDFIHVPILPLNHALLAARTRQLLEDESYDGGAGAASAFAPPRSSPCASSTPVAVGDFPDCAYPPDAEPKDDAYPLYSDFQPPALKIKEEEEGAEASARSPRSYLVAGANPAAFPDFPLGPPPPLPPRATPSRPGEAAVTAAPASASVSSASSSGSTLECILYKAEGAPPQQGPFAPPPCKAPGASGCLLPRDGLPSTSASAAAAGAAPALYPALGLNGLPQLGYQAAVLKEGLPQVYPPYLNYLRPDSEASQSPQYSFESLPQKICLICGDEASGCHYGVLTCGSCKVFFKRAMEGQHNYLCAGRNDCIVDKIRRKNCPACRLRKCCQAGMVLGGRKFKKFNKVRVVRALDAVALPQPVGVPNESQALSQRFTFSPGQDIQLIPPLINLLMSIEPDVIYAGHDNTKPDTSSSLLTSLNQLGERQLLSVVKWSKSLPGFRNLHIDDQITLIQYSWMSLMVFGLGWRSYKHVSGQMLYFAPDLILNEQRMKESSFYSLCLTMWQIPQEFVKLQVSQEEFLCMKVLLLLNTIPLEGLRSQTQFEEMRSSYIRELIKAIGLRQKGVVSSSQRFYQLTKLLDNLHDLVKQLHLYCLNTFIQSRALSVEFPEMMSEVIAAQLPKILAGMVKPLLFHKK
# Sequence of Thyrotropin receptor (Homo sapiens) (P16473 whole entry, looked up): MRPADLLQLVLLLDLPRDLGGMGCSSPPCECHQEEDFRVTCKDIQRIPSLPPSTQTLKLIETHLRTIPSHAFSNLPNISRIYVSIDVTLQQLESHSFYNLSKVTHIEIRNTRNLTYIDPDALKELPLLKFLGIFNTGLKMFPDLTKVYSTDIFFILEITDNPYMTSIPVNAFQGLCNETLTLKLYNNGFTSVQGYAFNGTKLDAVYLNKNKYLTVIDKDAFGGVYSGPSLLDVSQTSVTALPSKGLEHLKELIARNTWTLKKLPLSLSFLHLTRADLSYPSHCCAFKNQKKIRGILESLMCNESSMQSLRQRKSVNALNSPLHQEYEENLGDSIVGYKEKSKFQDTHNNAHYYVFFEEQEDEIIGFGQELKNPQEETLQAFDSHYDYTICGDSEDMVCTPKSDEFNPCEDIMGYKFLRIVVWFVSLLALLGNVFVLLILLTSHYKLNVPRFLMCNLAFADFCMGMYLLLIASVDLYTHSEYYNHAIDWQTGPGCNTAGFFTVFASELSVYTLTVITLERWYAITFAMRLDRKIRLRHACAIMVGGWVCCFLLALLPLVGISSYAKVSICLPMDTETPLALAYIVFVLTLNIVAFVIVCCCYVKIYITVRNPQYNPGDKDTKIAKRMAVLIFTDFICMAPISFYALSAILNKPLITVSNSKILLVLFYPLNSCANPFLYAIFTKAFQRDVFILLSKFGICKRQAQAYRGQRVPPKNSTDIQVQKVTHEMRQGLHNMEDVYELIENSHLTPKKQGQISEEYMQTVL
# Sequence of Androgen receptor (Homo sapiens) (P10275 whole entry, looked up): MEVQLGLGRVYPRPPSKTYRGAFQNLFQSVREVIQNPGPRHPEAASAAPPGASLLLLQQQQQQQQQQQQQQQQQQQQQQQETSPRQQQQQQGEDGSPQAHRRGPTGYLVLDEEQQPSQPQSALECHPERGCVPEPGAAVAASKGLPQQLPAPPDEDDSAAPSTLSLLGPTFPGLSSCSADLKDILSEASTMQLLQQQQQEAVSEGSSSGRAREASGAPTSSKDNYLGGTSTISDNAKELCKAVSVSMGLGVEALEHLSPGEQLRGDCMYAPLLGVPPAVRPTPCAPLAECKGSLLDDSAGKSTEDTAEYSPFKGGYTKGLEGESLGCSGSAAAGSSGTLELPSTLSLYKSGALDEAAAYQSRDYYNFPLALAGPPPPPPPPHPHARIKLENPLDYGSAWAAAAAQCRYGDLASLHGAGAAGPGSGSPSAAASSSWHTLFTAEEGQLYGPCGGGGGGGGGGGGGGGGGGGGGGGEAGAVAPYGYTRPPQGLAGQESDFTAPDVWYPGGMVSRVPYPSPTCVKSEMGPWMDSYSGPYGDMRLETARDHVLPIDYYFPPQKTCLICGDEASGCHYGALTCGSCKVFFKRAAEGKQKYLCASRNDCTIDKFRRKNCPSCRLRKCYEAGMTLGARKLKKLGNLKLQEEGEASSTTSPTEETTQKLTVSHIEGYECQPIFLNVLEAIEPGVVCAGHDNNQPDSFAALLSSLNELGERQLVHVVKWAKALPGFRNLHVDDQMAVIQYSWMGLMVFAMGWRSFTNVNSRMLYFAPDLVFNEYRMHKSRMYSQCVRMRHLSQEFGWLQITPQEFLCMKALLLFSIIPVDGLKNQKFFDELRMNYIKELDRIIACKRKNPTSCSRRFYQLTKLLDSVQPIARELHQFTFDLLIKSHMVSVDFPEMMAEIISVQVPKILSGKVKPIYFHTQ
structure (smiles),measurement,setting,value
Cc1cc(C)c(S(=O)(=O)O)cc1N=Nc1cc(S(=O)(=O)O)c2ccccc2c1O,Potency,[1],inactive
same,Potency,[2],27.3 µM (active)
same,outcome,[3],inactive
same,Potency,[4],inactive
same,Potency,[5],inactive
same,Potency,[6],inactive
same,Potency,[7],27.3 µM (active)
same,Potency,[8],inactive
same,Potency,[9],inactive
same,Potency,[10],inactive
same,Potency,[11],inactive
same,Potency,[12],27.3 µM (active)
same,outcome,[13],inactive
same,Potency,[14],inactive
CCOC(=O)[C@H](CCc1ccccc1)N[C@H]1CCc2ccccc2N(CC(=O)O)C1=O,Potency,[1],inactive
same,outcome,[15],inactive
same,Potency,[2],inactive
same,outcome,[3],inactive
same,Potency,[4],inactive
same,Potency,[5],inactive
same,Potency,[7],inactive
same,Potency,[16],inactive
same,Potency,[11],29.8 µM (active)
same,Potency,[12],inactive
same,outcome,[13],inactive
CC(C)=CCCC(C)CC=O (stereo unspecified),Potency,[1],inactive
same,outcome,[15],inactive
same,Potency,[2],inactive
same,Potency,[17],inactive
same,outcome,[3],inactive
same,Potency,[4],inactive
same,Potency,[7],inactive
same,Potency,[10],inactive
same,Potency,[16],inactive
same,Potency,[11],inactive
same,Potency,[12],inactive
same,outcome,[13],inactive
CCCCCCCCCCCCCCCCCBr,"activity change, negative = inhibition",[1],6.57% [at 19 µM]
same,"viability change, negative = cytotoxic",[2],-1.63% [at 19 µM]
same,"viability change, negative = cytotoxic",[17],-1.98% [at 19 µM]
same,activity change,[3],-0.456% [at 18.9 µM]
same,"activity change, negative = inhibition",[4],-0.552% [at 19 µM]
same,activation,[5],-3.04% [at 19 µM]
same,"activity, negative = inhibition",[6],11.4% [at 19 µM]
same,"activity change, negative = cytotoxicity",[7],4.41% [at 19 µM]
same,"activity change, negative = cytotoxicity",[10],-6.31% [at 19 µM]
same,"activity change, negative = cytotoxicity",[12],0.889% [at 19 µM]
same,"activity change, negative = inhibition",[14],0.192% [at 18.9 µM]
O=S1(=O)N=C(O)c2ccccc21,Potency,[1],inactive
same,outcome,[15],inactive
same,Potency,[2],inactive
same,Potency,[17],inactive
same,outcome,[3],inactive
same,Potency,[4],inactive
same,Potency,[7],inactive
same,Potency,[10],inactive
same,Potency,[16],inactive
same,Potency,[11],inactive
same,Potency,[12],inactive
same,outcome,[13],inactive
same,Potency,[14],inactive
